Data published in PubChem BioAssay (NCATS).
Several values for one entry are separate records, joined by “and”; a condition that tells them apart may be missing. Identical values can stand only once. Results filed as inconclusive are left out. Where a call stands in place of a potency, no number is given. Activity calls are given as the source filed them. Unless noted, calls follow the shape of the full dose curve.

Columns and labels:
[1] = MultiTox-Fluor Cytotoxicity Assay - LYMP1-002 - Dead Cells (AID 960; active = well fitted curve in the direction sought with a large enough effect; an effect the other way counts as inactive or inconclusive; also: nearly all actives have a fitted effect of over 60% in size)
Outline: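 Dead-cell fluorescence (Ex/Em 485/520) after 16 h compound exposure at 37 C of LYMP1-002 lymphoblastoid cells in complete medium; AC50 by Hill equation, with data scaled between DMSO and 15 uM tetraoctylammonium bromide.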

[2] = target: Estrogen receptor (Homo sapiens) (UniProt P03372); assay: qHTS assay for small molecule antagonists of estrogen receptor alpha signaling (AID 588513; active = well fitted curve in the direction sought with a large enough effect in the signal ratio, with a control signal flat, not every such curve was filed as active; the % refers to the signal ratio)
Outline: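 Antagonist-mode qHTS in ER-alpha-UAS-bla HEK 293 cells: compound titration, 0.5nM estradiol for 18 h, CCF4 fluorescence, Hill-derived IC50.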

[3] = target: Estrogen receptor (Homo sapiens) (UniProt P03372); assay: qHTS assay for small molecule agonists of estrogen receptor alpha signaling (AID 588514); also: nearly all actives have a fitted effect of over 70% in size
Outline: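 EC50 and efficacy came from Hill fits of beta-lactamase reporter signal (CCF4 dye, 2 h at room temperature) scaled between DMSO and 20 nM 17-beta-estradiol. Agonist mode: HEK293 ER-alpha-UAS-bla cells in charcoal/dextran-stripped serum medium, 18 h compound exposure at 37 C.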

[4] = target: Glucocorticoid receptor (Homo sapiens) (UniProt P04150); assay: qHTS assay for small molecule agonists of glucocorticoid receptor signaling (AID 588532; active = well fitted curve in the direction sought with a large enough effect in the signal ratio, with a control signal flat; the % refers to the signal ratio); conditions: HeLa MMTV-bla, beta-lactamase ratio, agonist, 18 h; stronger effect = higher value; percent of dexamethasone control, DMSO zero
Outline: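 Stimulation of a glucocorticoid response element-driven beta-lactamase gene was measured in HeLa cells. Responses were scaled between DMSO basal and 0.1 uM dexamethasone, then fitted for half-maximal stimulation.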

[5] = target: Glucocorticoid receptor (Homo sapiens) (UniProt P04150); assay: qHTS assay for small molecule antagonists of glucocorticoid receptor signaling (AID 588533; active = well fitted inhibition curve with a large enough effect in the signal ratio, with a control signal flat, not every such curve was filed as active; the % refers to the signal ratio;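 also: cells stimulated with 2 nM dexamethasone as agonist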; also: potency is read from the fitted curve at half-maximal effect)
Outline: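 Antagonist-mode qHTS: compound titrations added to GRE-bla HeLa cells, then dexamethasone 2 nM final; 18 h, 37 C. CCF4 FRET fluorescence normalized to dexamethasone and DMSO; IC50 from Hill fit.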

[6] = target: Peroxisome proliferator-activated receptor gamma (Homo sapiens) (UniProt P37231); assay: qHTS assay for small molecule agonists of peroxisome proliferator-activated receptor gamma signaling (AID 588536; active = well fitted curve in the direction sought with a large enough effect in the signal ratio, with a control signal flat, not every such curve was filed as active; the % refers to the signal ratio)
Outline: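 Cells were plated and held 6–6.5 h at 37 C, then compounds were added as a titration series. After a further 16 h, CCF4 dye was loaded for 2 h at room temperature and emission at 460/530 nm recorded.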

[7] = qHTS assay for small molecule agonists of retinoid X receptor alpha signaling (AID 588544); conditions: HEK293T RXRa-UAS-bla, beta-lactamase reporter, 18 h; 530 nm emission
[8] = target: Retinoic acid receptor RXR-alpha (Homo sapiens) (UniProt P19793); assay: as above
[9] = target: Thyroid hormone receptor beta (Homo sapiens) (UniProt P10828); assay: qHTS assay for small molecule agonists of thyroid hormone receptor beta signaling (AID 588545)
Outline: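 Cells (2500/well) were seeded, incubated 4 hrs at 37 C, dosed with a compound series, incubated 18 hrs, loaded with CCF4 dye for 2 hrs at RT, then read for fluorescence. Data were scaled between DMSO (0%) and 10 nM T3 (100%).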

[10] = target: Thyroid hormone receptor beta (Homo sapiens) (UniProt P10828); assay: qHTS assay for small molecule antagonists of thyroid hormone receptor beta signaling (AID 588547; active = well fitted inhibition curve with a large enough effect in the signal ratio, with a control signal flat, not every such curve was filed as active; the % refers to the signal ratio;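 also: cells stimulated with 0.4 nM T3 agonist during compound exposure; series mostly up to about 77 µM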); conditions: TR-UAS-bla HEK293, beta-lactamase ratio, antagonist mode, 18 h
Outline: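 TR-UAS-bla GripTite HEK293 cells in 2% charcoal/dextran FBS medium were preincubated 4 h at 37 C, given compound (0.59 nM to 92 uM) plus 0.4 nM T3 (final) for 18 h, then CCF4 for 2 h at RT; Hill fit gave IC50.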

[11] = qHTS assay for small molecule activators of the p53 signaling pathway (AID 651743; active = well fitted activation curve with a large enough effect in the signal ratio, not every such curve was filed as active; the % refers to the signal ratio; also: series mostly up to about 92 µM); conditions: HCT-116 p53RE-bla, beta-lactamase FRET ratio, 16 h; activation: stronger effect = higher value
Outline: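 Agonist-mode quantitative HTS in HCT-116 cells carrying a p53-response-element beta-lactamase reporter; 16 h compound treatment at 37 C, then FRET substrate loading for 2 h at room temperature and fluorescence read.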

[12] = qHTS assay for small molecule disruptors of the mitochondrial membrane potential - 1 hr assay (AID 651754); also: nearly all actives have a fitted effect of over 35% in size
Outline: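 Mitochondrial potential in living HepG2 cells after 1 hr compound treatment at 37C was read with Mito-MPS dye added for a further 30 min. Red aggregate and green monomer fluorescence were measured; loss of potential leaves dye as cytoplasmic monomers.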

[13] = target: Nuclear receptor ROR-gamma (Homo sapiens) (UniProt P51449); assay: qHTS assay for small molecule antagonists of the retinoid-related orphan receptor gamma (ROR-gamma) signaling pathway (AID 651802; active = well fitted curve in the direction sought with a large enough effect; an effect the other way counts as inactive or inconclusive;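 also: CHO cells with doxycycline-induced ROR-gamma expression; luciferase reporter luminescence driven by ROR response element; series mostly up to about 92 µM; nearly all actives have a fitted effect of over 60% in size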)
Outline: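 Luminescence (One-Glo, 30 min RT) measured 16 h after compound addition and doxycycline induction at 37C. Reporter: RORE-luciferase under TET-inducible ROR-gamma in CHO cells.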

[14] = qHTS assay for small molecule agonists of the antioxidant response element (ARE) signaling pathway measured by Nrf2-dependant transcriptional activity (AID 720636; active = well fitted curve in the direction sought with a large enough effect in the repeat runs; an effect the other way counts as inactive or inconclusive)
Outline: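 Nrf2-dependent transcription read as ONE-Glo luciferase signal from ARE-luc HepG2 reporter cells after 16 hr compound treatment at 37 C, 5% CO2, in assay medium with 1% dialyzed FBS.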

[15] = target: Nuclear receptor subfamily 1 group I member 2 (Rattus norvegicus) (UniProt Q9R1A7); assay: qHTS assay for small molecule activators of the rat pregnane X receptor (rPXR) signaling pathway (AID 651751; call rule not given here); conditions: rPXR reporter cells, luciferase (One-Glo), 24 h
[16] = qHTS assay for small molecule activators of the human pregnane X receptor (PXR) signaling pathway (AID 720659; call rule not given here)
[17] = target: Cytochrome P450 3A4 (Homo sapiens) (UniProt P08684); assay: qHTS Assay for Inhibitors and Substrates of Cytochrome P450 3A4 (AID 884; active = well fitted curve in the direction sought with a large enough effect; an effect the other way counts as inactive or inconclusive; also: series mostly up to about 57 µM; nearly all actives have a fitted effect of over 50% in size)
Outline: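 Luminescent readout of luciferin produced by CYP3A4 (20 nM) dealkylation of Luciferin-PPXE, 25 uM (its KM). NADPH-driven reaction ran 60 min at RT after 10 min compound preincubation; data scaled to 57 uM ketoconazole as 100% inhibition.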

[18] = target: Vitamin D3 receptor (Homo sapiens) (UniProt P11473); assay: qHTS assay for small molecule antagonists of vitamin D receptor signaling (AID 588541);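 also: receptor activated by calcitriol during compound treatment; series mostly up to about 77 µM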
Outline: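 VDR-UAS-bla HEK293T cells (2000/well, 2% charcoal-stripped FBS) were treated with titrated compounds plus 1-alpha,25-dihydroxyvitamin D3 (50 nM or 3 nM final) for 16 h at 37 C. CCF4 beta-lactamase fluorescence was read; Hill fits gave IC50.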

[19] = target: Vitamin D3 receptor (Homo sapiens) (UniProt P11473); assay: qHTS assay for small molecule agonists of vitamin D receptor signaling (AID 588543)
Outline: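 Measured: β-lactamase reporter activity (CCF4, 405 nm excitation, 460/530 nm emission) in HEK293T VDR-UAS-bla cells after 16 h compound exposure at 37 °C. Normalization against 50 nM 1α,25-dihydroxyvitamin D3 and DMSO; Hill-fit EC50.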

[20] = qHTS assay for small molecule agonists of the antioxidant response element (ARE) signaling pathway (AID 651741; active = well fitted activation curve with a large enough effect in the signal ratio; the % refers to the signal ratio; also: potency is read from the fitted curve at half-maximal effect)
Outline: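 Reporter: beta-lactamase under ARE, stably in HepG2. Exposure: 16 h, 37 C, compounds delivered in DMSO by pin tool after 5 h cell preincubation. Readout: FRET substrate fluorescence after 2 h at RT.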

Nuclear receptor subfamily 1 group I member 2 (Rattus norvegicus), sequence (Q9R1A7 whole entry, looked up): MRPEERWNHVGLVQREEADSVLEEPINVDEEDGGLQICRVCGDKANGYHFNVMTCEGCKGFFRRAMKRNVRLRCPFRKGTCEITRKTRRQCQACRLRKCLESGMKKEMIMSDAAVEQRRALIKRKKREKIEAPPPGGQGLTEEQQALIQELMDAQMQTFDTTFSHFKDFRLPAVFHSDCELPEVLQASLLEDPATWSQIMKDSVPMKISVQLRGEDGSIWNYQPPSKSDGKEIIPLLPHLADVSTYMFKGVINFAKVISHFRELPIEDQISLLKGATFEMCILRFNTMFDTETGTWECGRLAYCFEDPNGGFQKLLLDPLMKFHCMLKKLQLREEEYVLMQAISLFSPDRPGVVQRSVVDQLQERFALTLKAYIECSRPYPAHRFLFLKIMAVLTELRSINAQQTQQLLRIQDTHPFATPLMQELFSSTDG
Retinoic acid receptor RXR-alpha (Homo sapiens), sequence (P19793 whole entry, looked up): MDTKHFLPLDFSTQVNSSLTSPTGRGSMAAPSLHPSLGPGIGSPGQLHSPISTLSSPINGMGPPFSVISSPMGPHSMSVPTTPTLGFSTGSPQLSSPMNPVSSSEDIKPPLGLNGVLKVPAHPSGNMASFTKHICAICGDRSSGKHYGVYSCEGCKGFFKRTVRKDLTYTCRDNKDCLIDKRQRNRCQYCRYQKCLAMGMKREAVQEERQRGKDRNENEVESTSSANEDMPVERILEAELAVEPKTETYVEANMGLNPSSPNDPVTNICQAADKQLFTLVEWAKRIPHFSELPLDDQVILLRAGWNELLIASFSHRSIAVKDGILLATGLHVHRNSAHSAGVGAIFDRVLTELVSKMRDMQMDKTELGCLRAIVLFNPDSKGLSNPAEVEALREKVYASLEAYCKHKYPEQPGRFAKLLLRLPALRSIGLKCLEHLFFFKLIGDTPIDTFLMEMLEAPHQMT
Thyroid hormone receptor beta (Homo sapiens), sequence (P10828 whole entry, looked up): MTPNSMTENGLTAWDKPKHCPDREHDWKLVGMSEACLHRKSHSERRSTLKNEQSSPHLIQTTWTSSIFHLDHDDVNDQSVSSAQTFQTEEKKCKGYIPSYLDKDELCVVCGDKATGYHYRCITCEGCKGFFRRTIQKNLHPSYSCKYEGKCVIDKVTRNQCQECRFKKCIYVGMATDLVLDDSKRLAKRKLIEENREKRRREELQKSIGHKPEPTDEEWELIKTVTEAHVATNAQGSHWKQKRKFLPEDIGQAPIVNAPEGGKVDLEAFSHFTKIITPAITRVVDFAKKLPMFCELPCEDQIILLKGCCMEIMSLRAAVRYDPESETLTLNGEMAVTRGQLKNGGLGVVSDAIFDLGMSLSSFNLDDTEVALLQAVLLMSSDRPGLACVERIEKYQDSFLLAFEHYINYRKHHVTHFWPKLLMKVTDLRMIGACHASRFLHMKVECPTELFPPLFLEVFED
Glucocorticoid receptor (Homo sapiens), sequence (P04150 whole entry, looked up): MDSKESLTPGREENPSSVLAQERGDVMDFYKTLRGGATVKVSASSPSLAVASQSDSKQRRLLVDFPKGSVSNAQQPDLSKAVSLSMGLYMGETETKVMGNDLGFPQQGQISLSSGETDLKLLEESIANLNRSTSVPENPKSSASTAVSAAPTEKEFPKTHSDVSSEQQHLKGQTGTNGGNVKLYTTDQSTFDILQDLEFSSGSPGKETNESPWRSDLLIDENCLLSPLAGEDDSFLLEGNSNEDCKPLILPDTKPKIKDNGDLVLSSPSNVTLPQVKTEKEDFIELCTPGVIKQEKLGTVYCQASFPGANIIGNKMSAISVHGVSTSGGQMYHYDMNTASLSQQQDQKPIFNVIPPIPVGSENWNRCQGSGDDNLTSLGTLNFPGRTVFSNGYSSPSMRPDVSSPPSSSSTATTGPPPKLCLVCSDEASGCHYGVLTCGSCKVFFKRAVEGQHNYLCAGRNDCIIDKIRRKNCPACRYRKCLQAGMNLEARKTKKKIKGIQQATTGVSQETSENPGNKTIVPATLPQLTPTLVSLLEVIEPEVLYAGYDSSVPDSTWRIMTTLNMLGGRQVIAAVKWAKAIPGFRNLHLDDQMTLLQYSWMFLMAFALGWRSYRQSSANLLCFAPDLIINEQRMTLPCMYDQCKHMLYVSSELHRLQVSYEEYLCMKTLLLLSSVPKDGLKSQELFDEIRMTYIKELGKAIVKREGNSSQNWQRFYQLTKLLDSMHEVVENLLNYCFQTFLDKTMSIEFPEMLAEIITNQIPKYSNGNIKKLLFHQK
Peroxisome proliferator-activated receptor gamma (Homo sapiens), sequence (P37231 whole entry, looked up): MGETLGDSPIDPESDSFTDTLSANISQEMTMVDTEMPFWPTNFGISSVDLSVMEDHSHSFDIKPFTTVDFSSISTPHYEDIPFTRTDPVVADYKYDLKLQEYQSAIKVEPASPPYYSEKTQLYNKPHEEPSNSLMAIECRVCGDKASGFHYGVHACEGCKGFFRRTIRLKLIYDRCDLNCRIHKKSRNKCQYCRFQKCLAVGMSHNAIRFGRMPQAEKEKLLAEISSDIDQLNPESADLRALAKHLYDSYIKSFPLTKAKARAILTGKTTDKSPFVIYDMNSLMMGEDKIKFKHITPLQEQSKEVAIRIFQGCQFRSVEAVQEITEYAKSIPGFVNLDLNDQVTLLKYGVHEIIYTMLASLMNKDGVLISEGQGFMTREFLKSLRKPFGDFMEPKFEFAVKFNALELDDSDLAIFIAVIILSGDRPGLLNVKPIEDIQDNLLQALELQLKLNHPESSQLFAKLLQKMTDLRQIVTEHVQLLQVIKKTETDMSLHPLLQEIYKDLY
Vitamin D3 receptor (Homo sapiens), sequence (P11473 whole entry, looked up): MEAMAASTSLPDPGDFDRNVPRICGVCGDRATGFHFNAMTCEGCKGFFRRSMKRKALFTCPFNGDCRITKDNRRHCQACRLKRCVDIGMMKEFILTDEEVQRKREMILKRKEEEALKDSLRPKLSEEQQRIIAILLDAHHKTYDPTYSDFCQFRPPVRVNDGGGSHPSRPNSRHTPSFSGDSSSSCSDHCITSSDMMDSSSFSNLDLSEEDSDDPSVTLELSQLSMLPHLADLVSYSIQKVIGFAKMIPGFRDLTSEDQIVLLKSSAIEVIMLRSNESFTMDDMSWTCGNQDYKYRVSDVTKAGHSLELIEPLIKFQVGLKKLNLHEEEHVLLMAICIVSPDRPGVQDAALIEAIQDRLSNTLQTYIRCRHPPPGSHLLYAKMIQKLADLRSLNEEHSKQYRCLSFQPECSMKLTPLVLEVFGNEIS
Nuclear receptor ROR-gamma (Homo sapiens), sequence (P51449 whole entry, looked up): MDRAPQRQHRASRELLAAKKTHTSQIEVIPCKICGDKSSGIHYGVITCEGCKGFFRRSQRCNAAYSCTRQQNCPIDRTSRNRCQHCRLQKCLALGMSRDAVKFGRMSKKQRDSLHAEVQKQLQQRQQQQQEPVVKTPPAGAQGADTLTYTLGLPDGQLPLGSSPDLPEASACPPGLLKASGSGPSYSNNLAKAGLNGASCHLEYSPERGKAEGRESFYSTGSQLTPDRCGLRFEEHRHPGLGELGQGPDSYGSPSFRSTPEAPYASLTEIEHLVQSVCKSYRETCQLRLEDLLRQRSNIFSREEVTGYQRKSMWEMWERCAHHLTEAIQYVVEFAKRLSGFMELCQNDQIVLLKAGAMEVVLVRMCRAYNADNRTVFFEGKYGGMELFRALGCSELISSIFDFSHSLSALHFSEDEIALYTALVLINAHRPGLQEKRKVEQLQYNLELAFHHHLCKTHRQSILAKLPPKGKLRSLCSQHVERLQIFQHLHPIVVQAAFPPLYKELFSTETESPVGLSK
Estrogen receptor (Homo sapiens), sequence (P03372 whole entry, looked up): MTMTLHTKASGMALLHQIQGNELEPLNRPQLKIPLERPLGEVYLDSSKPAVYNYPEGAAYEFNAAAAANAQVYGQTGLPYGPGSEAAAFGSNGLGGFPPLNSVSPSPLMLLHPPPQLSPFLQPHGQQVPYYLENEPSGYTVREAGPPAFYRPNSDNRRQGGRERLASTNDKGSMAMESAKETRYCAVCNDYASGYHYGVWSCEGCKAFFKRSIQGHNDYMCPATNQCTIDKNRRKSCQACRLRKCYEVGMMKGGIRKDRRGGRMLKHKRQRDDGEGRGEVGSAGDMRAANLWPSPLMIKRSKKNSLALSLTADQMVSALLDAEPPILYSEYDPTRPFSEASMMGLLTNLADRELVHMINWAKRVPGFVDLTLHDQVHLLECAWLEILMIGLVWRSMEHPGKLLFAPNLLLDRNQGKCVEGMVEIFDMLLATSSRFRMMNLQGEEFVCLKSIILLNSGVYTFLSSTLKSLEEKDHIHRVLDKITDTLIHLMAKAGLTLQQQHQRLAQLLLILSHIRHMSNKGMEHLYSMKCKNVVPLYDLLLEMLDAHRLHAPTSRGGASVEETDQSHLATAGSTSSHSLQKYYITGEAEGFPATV
Cytochrome P450 3A4 (Homo sapiens), sequence (P08684 whole entry, looked up): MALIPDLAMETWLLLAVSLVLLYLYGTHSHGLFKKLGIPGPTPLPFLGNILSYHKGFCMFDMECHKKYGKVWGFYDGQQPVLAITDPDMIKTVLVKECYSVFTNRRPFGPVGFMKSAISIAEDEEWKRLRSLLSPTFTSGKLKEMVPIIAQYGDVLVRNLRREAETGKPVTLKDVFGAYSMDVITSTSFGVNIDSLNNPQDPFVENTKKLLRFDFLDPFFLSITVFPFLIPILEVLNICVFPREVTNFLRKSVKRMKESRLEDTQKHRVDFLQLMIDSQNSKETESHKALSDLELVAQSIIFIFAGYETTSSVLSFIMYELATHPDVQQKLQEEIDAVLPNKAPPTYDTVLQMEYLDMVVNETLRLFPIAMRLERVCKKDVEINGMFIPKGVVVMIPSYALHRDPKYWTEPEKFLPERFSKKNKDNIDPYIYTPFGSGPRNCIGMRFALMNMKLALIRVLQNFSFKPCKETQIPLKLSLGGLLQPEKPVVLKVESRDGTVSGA

Nc1ccc(Cl)cc1Cl
Potency [1]: inactive
Potency [2]: inactive
Potency [3]: inactive
activation [4]: -1.05% (inactive) and -10.1% (inactive)
Potency [5]: inactive
outcome [6]: inactive
max response [7]: -10.9%
outcome [8]: inactive
outcome [9]: inactive
activity change % (negative = inhibition) [10]: -5.09% (inactive) and -14.9% (inactive)
activation [11]: -2.62% (inactive) and -5.11% (inactive)
Potency [12]: inactive
Potency [13]: inactive
Potency [14]: inactive
max response [15]: 2.63% (inactive) and 1.63% (inactive)
outcome [16]: inactive

CCCCCCCCO
Potency [17]: inactive
Potency [2]: inactive
Potency [3]: inactive
activation [4]: -2.22% (inactive) and -1.08% (inactive)
Potency [5]: inactive
outcome [6]: inactive
outcome [18]: inactive
outcome [19]: inactive
max response [7]: -1.34% and -17.2% and -8.68%
outcome [8]: inactive
outcome [9]: inactive
activity change % (negative = inhibition) [10]: -10.6% (inactive) and 5.6% (inactive) and -2.56% (inactive)
Potency [20]: inactive
activation [11]: -2.87% (inactive) and -7.85% (inactive) and -0.202% (inactive)
Potency [12]: inactive
Potency [13]: inactive
Potency [14]: inactive
max response [15]: -3.47% (inactive) and -2.32% (inactive) and 2.37% (inactive)
outcome [16]: inactive

C=CCOC(=O)c1ccccc1C(=O)OCC=C
Potency [2]: inactive
Potency [3]: inactive
outcome [6]: inactive
max response [7]: -9.89% and -14.8%
outcome [8]: inactive
outcome [9]: inactive
activity change % (negative = inhibition) [10]: -9.14% (inactive) and 1.91% (inactive)
activation [11]: -0.242% (inactive) and -1.19% (inactive)
Potency [12]: inactive
Potency [13]: inactive
Potency [14]: inactive
max response [15]: -2.3% (inactive) and 1.03% (inactive)
outcome [16]: inactive

O=[N+]([O-])c1cccc(Cl)c1Cl
Potency [17]: inactive
Potency [1]: inactive
Potency [2]: inactive
Potency [3]: inactive
activation [4]: 3.57% (inactive) and 3.5% (inactive)
Potency [5]: inactive
outcome [6]: inactive
outcome [18]: inactive
outcome [19]: inactive
max response [7]: 6.35% and -11.4%
outcome [8]: inactive
Potency [20]: inactive
Potency [12]: inactive
Potency [13]: inactive
Potency [14]: inactive
max response [15]: -1.89% (inactive) and -3.78% (inactive)
outcome [16]: inactive

Cc1c(N=C=O)cccc1N=C=O
Potency [1]: inactive
Potency [2]: inactive
Potency [3]: inactive
activation [4]: -8.06% (inactive) and -0.129% (inactive)
Potency [5]: inactive
outcome [6]: inactive
outcome [18]: inactive
outcome [19]: inactive
max response [7]: -9.85% and -4.8%
outcome [8]: inactive
outcome [9]: inactive
activity change % (negative = inhibition) [10]: 2.21% (inactive) and -0.0232% (inactive)
Potency [20]: inactive
activation [11]: -0.524% (inactive) and 6.01% (inactive)
Potency [13]: inactive
Potency [14]: inactive
max response [15]: -1.26% (inactive) and -0.744% (inactive)
outcome [16]: inactive

COC(=O)c1ccc(C=O)cc1
Potency [17]: inactive
Potency [1]: inactive
Potency [2]: inactive
Potency [3]: inactive
activation [4]: 8.1% (inactive) and -8.49% (inactive)
Potency [5]: inactive
outcome [6]: inactive
outcome [18]: inactive
outcome [19]: inactive
max response [7]: 2.75% and 4.18%
outcome [8]: inactive
outcome [9]: inactive
activity change % (negative = inhibition) [10]: 3.66% (inactive)
Potency [20]: inactive
activation [11]: -0.565% (inactive) and 0.101% (inactive)
Potency [12]: inactive
Potency [13]: inactive
Potency [14]: inactive
max response [15]: -0.798% (inactive) and -1.94% (inactive)
outcome [16]: inactive

NC1=NC(S)C2N=CN=C2N1 (stereo not given)
Potency [17]: inactive
activation [4]: -9.94% (inactive)
Potency [5]: 7.08 µM (active)
outcome [18]: inactive
outcome [19]: inactive
outcome [9]: inactive
activity change % (negative = inhibition) [10]: 18.1% (inactive)
Potency [20]: 33.5 µM (active)
Potency [12]: inactive
Potency [13]: inactive
Potency [14]: inactive
max response [15]: -3.62% (inactive)

CCCN(CCC)C(=O)SCC
Potency [17]: inactive
Potency [1]: inactive
Potency [2]: inactive
Potency [3]: inactive
activation [4]: 1.32% (inactive) and 12.8% (inactive)
Potency [5]: inactive
outcome [6]: inactive
outcome [18]: inactive
outcome [19]: inactive
max response [7]: -2.35% and -18.5%
outcome [8]: inactive
outcome [9]: inactive
activity change % (negative = inhibition) [10]: 0.19% (inactive) and 8.86% (inactive)
Potency [20]: inactive
activation [11]: 0.439% (inactive) and 11.8% (inactive)
Potency [13]: inactive
Potency [14]: inactive
max response [15]: 5.19% (inactive) and 0.741% (inactive)
outcome [16]: inactive

Clc1cc(Cl)c(Cl)cc1Cl
Potency [17]: inactive
Potency [1]: inactive
Potency [2]: inactive
Potency [3]: inactive
activation [4]: 3.81% (inactive) and -2.02% (inactive)
Potency [5]: inactive
outcome [6]: inactive
max response [7]: 4.21% and -11.5%
outcome [8]: inactive
outcome [9]: inactive
activity change % (negative = inhibition) [10]: 5.68% (inactive) and 7.52% (inactive)
Potency [20]: inactive
activation [11]: -2.65% (inactive) and -1.28% (inactive)
Potency [12]: inactive
Potency [13]: inactive
Potency [14]: inactive
max response [15]: 1.48% (inactive) and 5.88% (inactive)
outcome [16]: inactive

CC(C)=CCCC(C)CCO (stereo not given)
Potency [17]: inactive
Potency [1]: inactive
Potency [2]: inactive
Potency [3]: inactive
activation [4]: 0.913% (inactive) and 4.62% (inactive)
Potency [5]: inactive
outcome [6]: inactive
max response [7]: -10.2% and -2.4%
outcome [8]: inactive
outcome [9]: inactive
activity change % (negative = inhibition) [10]: -8.9% (inactive) and -1.71% (inactive)
Potency [20]: inactive
activation [11]: 0.545% (inactive) and -1.78% (inactive)
Potency [12]: inactive
Potency [13]: inactive
Potency [14]: inactive
max response [15]: -5.01% (inactive) and 0.846% (inactive)
outcome [16]: inactive
